“And” between values parts separate entries of the source, which are not always exact repeats. Equal values may be shown once. Inconclusive results are not listed. The source made the active and inactive calls. Unless noted, calls come from the whole dose curve; as a rule, active = well fitted curve in the direction sought with a large enough effect; inconclusive = small, poorly fitted or top-dose-only effect, or another doubt; inactive = no such curve, though single readings can be large; an effect the other way counts as inactive or inconclusive.
What was measured:
[1] = Viability counterscreen for antagonist of constitutive androstane receptor (CAR) against the NCATS DSHEA and TCM libraries (AID 1794837);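 note: compound exposure lasted 24 h before viability reading; 0% is about no effect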
How it was run: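 Cell viability, CellTiter-Fluor, Ex/Em 405/540 nm, 1 h at 37C. HepG2-CYP2B6-hCAR, 2,500 cells/well; cpds + CITCO 48 uM final (antagonist mode), 24 h, 37C/5% CO2.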

[2] = Viability counterscreen for agonist of constitutive androstane receptor (CAR) against the NCATS DSHEA and TCM libraries (AID 1794838); note: 0% is about no effect
How it was run: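 Viability by CellTiter-Fluor fluorescence, 405/540 nm, after 1 h at 37C. HepG2-CYP2B6-hCAR cells were exposed 24 h to test substances in presence of 0.75 uM PK11195 (final).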

[3] = molecular target: Nuclear receptor subfamily 1 group I member 3 (Homo sapiens) (UniProt Q14994); test: Primary qHTS for agonist of constitutive androstane receptor (CAR) against the NCATS DSHEA and TCM libraries (AID 1794839); settings: Potency: CAR antagonist co-added at 0.75 µM unless noted; note: potency is the fitted concentration of half-maximal effect;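 for activation: HepG2 cells expressing human CAR with a CYP2B6 reporter plus PK11195 antagonist; 0% is about no effect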
How it was run: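 Luminescence from ONE-Glo luciferase was the agonist read-out in HepG2-CYP2B6-hCAR cells exposed 24 h to test substances. Wells also held the CAR antagonist PK11195 at 0.75 µM final. Viability was by CellTiter-Fluor fluorescence.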

[4] = molecular target: Cytochrome P450 3A4 (Homo sapiens) (UniProt P08684); test: qHTS for inhibitors of CYP3A4 against the NCATS DSHEA and TCM libraries (AID 1919971); note: potency is the fitted concentration of half-maximal effect
How it was run: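 Isoform-specific enzyme and substrate levels; enzyme-free wells as background. Reaction: 1x NADPH regenerating system, 30-45 min, room temperature, shielded from light; luminescent detection reagent added, 30 min.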

[5] = molecular target: Cytochrome P450 1A2 (Homo sapiens) (UniProt P05177); test: qHTS for inhibitors of CYPIA2 against the NCATS DSHEA and TCM libraries (AID 1919976); note: potency is the fitted concentration of half-maximal effect
How it was run: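 Furafylline served as the plate control. Compounds met CYP1A2 and pro-luciferin substrate 15 min before NADPH regeneration solution (1x) was added; after 30-45 min at RT, P450-Glo reagent was added for 30 min and luminescence was measured.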

[6] = qHTS for differential inhibitors of proliferation of Plasmodium falciparum line 7G8 (AID 1815);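 note: potency is the fitted concentration of half-maximal effect; parasite growth measured after three days of incubation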
[7] = qHTS for differential inhibitors of proliferation of Plasmodium falciparum line GB4 (AID 1816); settings: Potency: Plasmodium falciparum GB4 proliferation inhibition;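 note: potency is the fitted concentration of half-maximal effect; parasite growth measured after 72 h incubation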
[8] = qHTS for differential inhibitors of proliferation of Plasmodium falciparum line HB3 (AID 1886); settings: Potency: Plasmodium falciparum HB3 proliferation inhibition;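 note: potency is the fitted concentration of half-maximal effect; parasites grown with compound for 72 h before SYBR Green readout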
[9] = Cell Viability - BJ (AID 421; calls by dose curve;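 note: potency is the fitted concentration of half-maximal effect; cells exposed to compound for 40 hours at 37 °C before readout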); settings: BJ fibroblast viability, qHTS
How it was run: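 Normal human BJ foreskin fibroblasts, 1500/well in complete medium, treated 40 hr at 37 °C. Cellular ATP by CellTiter-Glo luminescence; normalized to DMSO and 100 uM tamoxifen, AC50 from Hill fit.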

[10] = Cell Viability - Renal Proximal Tubule (AID 545); settings: renal proximal tubule cells viability, at 91.7 µM (top of the series);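 note: cells exposed to compound for 40 hours; 0% = DMSO only and -100% = 100 µM tamoxifen; nearly all actives have a fitted effect of over 40% in size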
How it was run: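 Rat kidney proximal tubule cells, freshly isolated; 1000 cells/well, 5 hr settle, compound 40 hr 37 °C. CellTiter-Glo 20 min RT, luminescence read. AC50 by standard Hill fit.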

[11] = Cellular Toxicity (caspase-3) Renal Proximal Tubule (AID 667); settings: renal proximal tubule cells, at 91.7 µM (top of the series);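 note: cells exposed to compound for 16 hours at 37 °C before detection; 0% = DMSO basal and 100% = 10 µM staurosporine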
How it was run: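 Luminescent caspase 3/7 signal from peptide-aminoluciferin cleavage measures apoptosis in freshly isolated rat kidney proximal tubule cells after 16 h compound exposure. Concentration-response data are normalized to DMSO and 10 uM staurosporine, and AC50 values come from Hill equation fits.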

[12] = qHTS Assay for Identification of Small Molecule Inducers of Hypoxia Response (AID 2120; active = well fitted curve in the direction sought with a large enough effect in the signal ratio, with a control signal flat, not every such curve was filed as active; the % refers to the signal ratio; note: 0% is about no effect)
How it was run: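 HRE-bla ME-180, 2500 cells/well, 0.5% dialyzed FBS medium; cpd titration, 17 h 37 degrees C; CCF4 2.5 h RT; Ex 405, Em 460/530 ratio -> %Activity, AC50.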

[13] = qHTS assay for small molecule antagonists of retinoid X receptor alpha signaling (AID 588546; active = well fitted inhibition curve with a large enough effect in the signal ratio, with a control signal flat, not every such curve was filed as active; the % refers to the signal ratio;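 note: cells stimulated with 9-cis-retinoic acid as agonist; % is set by controls: 0 for no effect and ±100 for the full control effect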); settings: HEK293T RXRa-UAS-bla, beta-lactamase ratio, antagonist mode; measured here: W530 green channel, cytotoxicity proxy
How it was run: (§1)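 Beta-lactamase reporter inhibition, read as CCF4 fluorescence ratio (ex 405, em 460/530 nm) after 2 h at RT. HEK293T UAS-bla cells, 2500/well, were stimulated with 9-cis-RA at 500 or 100 nM final alongside test compound for 18 h at 37 C.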

[14] = molecular target: Retinoic acid receptor RXR-alpha (Homo sapiens) (UniProt P19793); test: as above; settings: HEK293T RXRa-UAS-bla, beta-lactamase ratio, antagonist mode
How it was run: as §1

[15] = qHTS assay for small molecule activators of the p53 signaling pathway (AID 651743; active = well fitted activation curve with a large enough effect in the signal ratio, not every such curve was filed as active; the % refers to the signal ratio; note: % of control where 0% means no effect); settings: HCT-116 p53RE-bla, beta-lactamase FRET ratio, 16 h; activation: stronger effect = higher value
How it was run: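 A beta-lactamase reporter under p53 response element control, stably carried by HCT-116 cells, reported pathway activation. Test compounds were applied for 16 hours at 37 C, and fluorescence was measured 2 hours after adding the B/G FRET substrate.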

[16] = qHTS assay for small molecule agonists of the antioxidant response element (ARE) signaling pathway measured by Nrf2-dependant transcriptional activity (AID 720636; active = well fitted curve in the direction sought with a large enough effect in the repeat runs; an effect the other way counts as inactive or inconclusive;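 note: HepG2 cells with an ARE-driven luciferase reporter; % of control where 0% means no effect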)
How it was run: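 Attachment 6 hr at 37 C, then compound versus DMSO vehicle for 16 hr in ARE-luc HepG2 cells (1% dialyzed FBS); luminescence recorded 30 min after ONE-Glo addition at room temperature.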

[17] = qHTS assay for small molecule agonists of the antioxidant response element (ARE) signaling pathway measured by Nrf2-dependant transcriptional activity - cell viability counter screen (AID 720653; active = well fitted curve in the direction sought with a large enough effect in the repeat runs; an effect the other way counts as inactive or inconclusive; note: % is set by controls: 0 for no effect and ±100 for the full control effect); settings: ARE-bla HepG2 viability, CellTiter-Glo ATP luminescence, 16 h; stronger effect = lower value
How it was run: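 Cytotoxicity counter screen: intracellular ATP quantified by CellTiter-Glo luminescence in the same ARE-bla HepG2 plates, after 16 h compound exposure and a 2 h beta-lactamase substrate step.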

[18] = qHTS assay for cell viability of HEK293 cells (AID 743288); settings: ATP luminescence (CellTiter-Glo), 18 h; max response: stronger effect = lower value; note: % is set by controls: 0 for no effect and ±100 for the full control effect; nearly all actives have a fitted effect of over 50% in size
How it was run: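 ATP luminescence (CellTiter-Glo) reports metabolically competent cell number after parental HEK293 cells, 2,000/well, were treated with DMSO-dissolved compounds for 18 h at 37 C; reagent incubation 30 min, room temperature.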

[19] = qHTS assay for cell viability of the p53RE-bla HCT-116 cell line (AID 743292); note: % is set by controls: 0 for no effect and ±100 for the full control effect; nearly all actives have a fitted effect of over 55% in size
How it was run: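 Compound-exposed HCT-116 (p53RE-bla) cells, 4,000 per well, were kept 16 h at 37 C following a 5 h preincubation. Cell number was estimated from total ATP by CellTiter-Glo luminescence read after 30 min at room temperature.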

[20] = primary cells of rat origin unless noted
[21] = primary cells freshly taken from rat, solvent-only wells 0%, staurosporine 100% unless noted

Cytochrome P450 3A4 (Homo sapiens), sequence (P08684 whole entry, looked up, canonical isoform): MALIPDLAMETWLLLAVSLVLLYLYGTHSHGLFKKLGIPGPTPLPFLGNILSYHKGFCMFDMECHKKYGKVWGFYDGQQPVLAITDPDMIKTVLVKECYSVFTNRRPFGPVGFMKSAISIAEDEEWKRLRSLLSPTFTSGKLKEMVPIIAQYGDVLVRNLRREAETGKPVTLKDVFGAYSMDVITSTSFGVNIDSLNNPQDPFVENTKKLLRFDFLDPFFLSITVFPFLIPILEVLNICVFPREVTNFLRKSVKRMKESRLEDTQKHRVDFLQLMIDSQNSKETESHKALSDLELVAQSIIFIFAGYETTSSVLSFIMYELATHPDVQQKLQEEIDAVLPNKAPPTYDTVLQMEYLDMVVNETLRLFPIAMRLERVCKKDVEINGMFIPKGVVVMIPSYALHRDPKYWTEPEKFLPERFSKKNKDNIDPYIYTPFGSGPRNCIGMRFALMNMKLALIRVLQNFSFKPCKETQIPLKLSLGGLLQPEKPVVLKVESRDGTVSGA
Cytochrome P450 1A2 (Homo sapiens), sequence (P05177 whole entry, looked up): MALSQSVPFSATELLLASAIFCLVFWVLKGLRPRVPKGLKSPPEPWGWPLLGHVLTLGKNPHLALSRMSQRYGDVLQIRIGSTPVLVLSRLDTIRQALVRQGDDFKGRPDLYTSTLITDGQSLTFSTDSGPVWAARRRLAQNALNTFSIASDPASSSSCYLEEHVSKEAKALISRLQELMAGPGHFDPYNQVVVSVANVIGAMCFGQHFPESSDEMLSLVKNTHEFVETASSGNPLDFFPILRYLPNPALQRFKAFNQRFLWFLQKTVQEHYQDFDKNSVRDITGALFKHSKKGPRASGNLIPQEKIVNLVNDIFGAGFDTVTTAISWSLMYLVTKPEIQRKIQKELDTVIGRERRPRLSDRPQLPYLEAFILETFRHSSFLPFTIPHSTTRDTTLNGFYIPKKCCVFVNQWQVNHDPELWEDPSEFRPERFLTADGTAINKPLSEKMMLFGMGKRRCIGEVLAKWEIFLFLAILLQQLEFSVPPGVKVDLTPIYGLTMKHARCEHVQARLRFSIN
Retinoic acid receptor RXR-alpha (Homo sapiens), sequence (P19793 whole entry, looked up): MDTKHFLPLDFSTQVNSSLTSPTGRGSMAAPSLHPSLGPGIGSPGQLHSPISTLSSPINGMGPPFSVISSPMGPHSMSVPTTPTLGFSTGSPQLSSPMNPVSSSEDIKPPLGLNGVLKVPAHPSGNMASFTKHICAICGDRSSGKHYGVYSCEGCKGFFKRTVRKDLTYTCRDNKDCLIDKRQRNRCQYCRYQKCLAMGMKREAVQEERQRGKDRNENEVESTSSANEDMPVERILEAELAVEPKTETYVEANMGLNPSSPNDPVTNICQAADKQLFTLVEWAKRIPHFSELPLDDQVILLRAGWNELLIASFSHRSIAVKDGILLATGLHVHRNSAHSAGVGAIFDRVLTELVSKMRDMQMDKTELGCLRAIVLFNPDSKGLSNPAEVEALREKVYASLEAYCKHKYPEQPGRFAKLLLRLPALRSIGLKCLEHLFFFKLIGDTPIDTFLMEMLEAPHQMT
Nuclear receptor subfamily 1 group I member 3 (Homo sapiens), sequence (Q14994 whole entry, looked up): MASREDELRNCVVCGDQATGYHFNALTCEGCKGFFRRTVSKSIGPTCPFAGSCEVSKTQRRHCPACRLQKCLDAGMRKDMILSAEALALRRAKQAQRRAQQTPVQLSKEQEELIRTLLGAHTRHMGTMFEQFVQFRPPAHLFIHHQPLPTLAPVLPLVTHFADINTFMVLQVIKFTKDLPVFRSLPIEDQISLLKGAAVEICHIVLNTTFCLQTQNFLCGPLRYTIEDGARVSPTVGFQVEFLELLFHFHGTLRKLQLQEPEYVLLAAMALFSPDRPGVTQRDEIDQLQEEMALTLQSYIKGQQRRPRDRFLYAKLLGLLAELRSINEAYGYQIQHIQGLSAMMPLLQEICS

For C=C[C@H]1CN2CCc3c([nH]c4ccccc34)[C@H]2C[C@@H]1/C(=C\OC)C(=O)OC, the outcome [1] was “inactive”, the outcome [2] was “inactive” and the Potency [3] was “inactive”. The Potency [4] was 14.1 µM (active).
In the case of COC1=C[C@@]23CCN(C)[C@H](Cc4ccc(OC)c(O)c42)C3=CC1=O, the outcome [1] was “inactive”, the outcome [2] was “inactive” and the Potency [3] was “inactive”. For the same compound, the Potency [4] was “inactive” and the Potency [5] was “inactive”.
For C=C[C@H]1CN2CC[C@@]3(C(=O)Nc4ccccc43)[C@@H]2C[C@@H]1/C(=C\OC)C(=O)OC, the outcome [1] was “inactive”, the outcome [2] was “inactive” and the Potency [3] was “inactive”. For the same compound, the Potency [4] was 12.6 µM (active) and the Potency [5] was “inactive”.
In the case of COC(=O)C1=CO[C@@H](C)[C@@H]2CN3CC[C@@]4(C(=O)Nc5ccccc54)[C@@H]3CC12 (some centres undefined), the outcome [1] was “inactive”, the outcome [2] was “inactive” and the Potency [3] was “inactive”. The Potency [4] was 14.1 µM (active) and the Potency [5] was “inactive”.
With O=S(=O)(O)O the Potency [4] was “inactive” and the Potency [5] was 35.5 µM (active).
In the case of COc1cc2c(cc1O)CC1NCCc3cc(OC)c(OC)c-2c31 (centres undefined), the outcome [1] was “inactive”, the outcome [2] was “inactive” and the Potency [3] was “inactive”. For the same compound, the Potency [5] was 15.8 µM (active).
For COc1cc2c(cc1O)C[C@H]1c3c(cc(OC)c(O)c3-2)CCN1C, the outcome [1] was “inactive”, the outcome [2] was “inactive” and the Potency [3] was 12.6 µM (active). The Potency [5] was 10 µM (active).
For S=C(S)N1CCCC1, the Potency [6] was 2.82 µM (active), the Potency [7] was 2.82 µM (active) and the Potency [8] was 2.51 µM (active).
With COc1cc(OC)c(/C=C2/C(=O)Nc3ccccc32)c(OC)c1 the Potency [8] was 11.2 µM (active).
For OCC(Br)CBr (centres undefined), the Potency [9] was > 92 µM (inactive), the activity change, negative = cytotoxicity [10, 20] was 0.652% (inactive) and the caspase-3 activation [11, 21] was 0.653% (inactive). For the same compound, the outcome [12] was “inactive”, the max response [13] was -6.01% and the max response [14] was 1.29% (inactive). For the same compound, the activation [15] was 1.53% (inactive), the outcome [16] was “inactive” and the max response [17] was -0.194% (inactive). For the same compound, the max response [18] was 6.86% (inactive) and the Potency [19] was “inactive”.
For O=NN(c1ccccc1)c1ccccc1, the Potency [9] was > 92 µM (inactive), the activity change, negative = cytotoxicity [10, 20] was -4.13% (inactive) and the caspase-3 activation [11, 21] was 1.42% (inactive). The outcome [12] was “inactive”, the max response [13] was -5.84% and -1.3% and the max response [14] was -2.47% (inactive) and 4.6% (inactive). The activation [15] was -0.087% (inactive) and -2.72% (inactive), the outcome [16] was “inactive” and the max response [17] was -4.67% (inactive) and 8.95% (inactive). For the same compound, the max response [18] was -0.72% (inactive) and 1.61% (inactive) and the Potency [19] was “inactive”.
With Cc1ccccc1N the Potency [9] was > 92 µM (inactive), the activity change, negative = cytotoxicity [10] was -0.93% (inactive) and the activity change, negative = cytotoxicity ([10]; primary cells of rat origin) was -4.73% (inactive). The caspase-3 activation [11] was -5.94% (inactive), the caspase-3 activation ([11]; primary cells freshly taken from rat, solvent-only wells 0%, staurosporine 100%) was 22.1% (inactive) and the outcome [12] was “inactive”. The max response [13] was -2.57%, the max response [14] was 13.9% (inactive) and the activation [15] was -1.62% (inactive) and -3.19% (inactive). The outcome [16] was “inactive”, the max response [17] was -8.44% (inactive) and 1.06% (inactive) and the max response [18] was -10.9% (inactive) and 0.49% (inactive). For the same compound, the Potency [19] was “inactive”.
In the case of Cc1cccc([N+](=O)[O-])c1, the Potency [9] was > 92 µM (inactive), the activity change, negative = cytotoxicity [10, 20] was -7.28% (inactive) and the caspase-3 activation [11, 21] was 5.52% (inactive). For the same compound, the outcome [12] was “inactive”, the max response [13] was -5.54% and -8.46% and the max response [14] was 4.38% (inactive) and -23.2% (inactive). For the same compound, the activation [15] was -0.671% (inactive), the outcome [16] was “inactive” and the max response [17] was -0.821% (inactive) and -5.67% (inactive). The max response [18] was -6% (inactive) and -15.6% (inactive) and the Potency [19] was “inactive”.

— PubChem BioAssay (NCATS)
